Assay [1] in a line: qHTS RealTime-Glo MT Cell Viability Assay in HEK293 cells - 0 hour (AID 1224880). Further: top concentration of the series differs between compounds; nearly all actives have a fitted effect of over 45% in size. A digest of the protocol:
(§1)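 Viable HEK293 cells reduce a cell-permeant prosubstrate; the product diffuses out and is consumed by NanoLuc in the medium to give light. Compounds went in after a 5 h incubation and plates were read over the treatment course.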
(Quantitative high-throughput screening tests each substance at several concentrations.)

Assay [2] can be described thus: A CellTox Green Cytotoxicity Assay to monitor cytotoxicity in HEK293 cells - 32 hour (AID 1224881). Further: nearly all actives have a fitted effect of over 40% in size. A digest of the protocol:
(§2)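 Fluorescence intensity, read at 0, 8, 16, 24, 32 and 40 h of compound treatment, reflected dye binding to DNA of dead HEK293 cells; compounds (23 nL, DMSO) were added 5 h after plating cells with reagent.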

Assay [3] in a line: A CellTox Green Cytotoxicity Assay to monitor cytotoxicity in HepG2 cells - 0 hour (AID 1224882). Further: nearly all actives have a fitted effect of over 35% in size. A digest of the protocol: (§3)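 Using 1536-well format, dye-containing HepG2 suspension was seeded, allowed 5 h at 37 C/5% CO2, dosed by pintool with compounds, positive and negative controls, and imaged for fluorescence across 40 h.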
Assay [4] in a line: A CellTox Green Cytotoxicity Assay to monitor cytotoxicity in HepG2 cells - 32 hour (AID 1224883). Further: nearly all actives have a fitted effect of over 50% in size. A digest of the protocol:
as §3

A short description of assay [5]: A CellTox Green Cytotoxicity Assay to monitor cytotoxicity in HEK293 cells - 8 hour (AID 1224884). Further: nearly all actives have a fitted effect of over 35% in size. A digest of the protocol:
as §2

A short description of assay [6]: qHTS RealTime-Glo MT Cell Viability Assay in HepG2 cells - 16 hour (AID 1224885). Further: nearly all actives have a fitted effect of over 50% in size. The essentials: (§4)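 qHTS, HepG2, 600 cells/well, RealTime-Glo (NanoLuc + prosubstrate) added with cells; 5 h preincubation; DMSO compound addition; 37 C; luminescence at 0/8/16/24/32/40 h.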
Assay [7] can be described thus: qHTS RealTime-Glo MT Cell Viability Assay in HEK293 cells - 24 hour (AID 1224886). Further: top concentration of the series differs between compounds; nearly all actives have a fitted effect of over 50% in size. A digest of the protocol:
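Assay medium contained NanoLuc luciferase plus cell-permeant prosubstrate, added with HEK293 cells at 600 cells/well. After 5 h at 37 C/5% CO2 compounds were added; plates stayed at 37 C for 40 h with serial luminescence reads.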

A short description of assay [8]: qHTS RealTime-Glo MT Cell Viability Assay in HEK293 cells - 8 hour (AID 1224887). Further: top concentration of the series differs between compounds; nearly all actives have a fitted effect of over 50% in size. A digest of the protocol:
as §1

Assay [9] can be described thus: A CellTox Green Cytotoxicity Assay to monitor cytotoxicity in HEK293 cells - 16 hour (AID 1224888). Further: nearly all actives have a fitted effect of over 35% in size. The essentials: as §2
A short description of assay [10]: qHTS RealTime-Glo MT Cell Viability Assay in HepG2 cells - 0 hour (AID 1224889). Further: nearly all actives have a fitted effect of over 50% in size. A digest of the protocol: as §4
Assay [11] can be described thus: A CellTox Green Cytotoxicity Assay to monitor cytotoxicity in HepG2 cells - 8 hour (AID 1224890). Further: nearly all actives have a fitted effect of over 45% in size. A digest of the protocol:
as §3

Assay [12] is described as follows: qHTS assay to identify small molecule antagonists of the estrogen receptor alpha (ER-alpha) signaling pathway using the BG1 cell line in the presence of 0.1 nM 17-beta-estradiol - cell viability counter screen (AID 1259241). Further: nearly all actives have a fitted effect of over 40% in size. The essentials:
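Measures cytotoxicity alongside the ER-alpha antagonist readout: VM7Luc4E2 cells, charcoal-stripped serum, 0.1 nM 17beta-estradiol final, 22 hr compound incubation at 37C, CellTiter-Fluor fluorescence.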

A short description of assay [13]: qHTS assay to identify small molecule antagonists of the androgen receptor (AR) signaling pathway using the MDA cell line in the presence of 0.5 nM R1881 - cell viability counter screen (AID 1259242). Further: nearly all actives have a fitted effect of over 45% in size. A digest of the protocol: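 Viability of MDA-kb2 cells was multiplexed with the luciferase AR readout; after 16 hr with compounds and R1881 at 0.5 nM final, CellTiter-Fluor fluorescence was recorded.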

A short description of assay [14]: qHTS assay to identify small molecule HDAC inhibitors (AID 1259364). Further: potency means the concentration at half of the fitted maximal effect.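 Further: wild-type HCT-116 cells with endogenous class I/II HDAC activity; nearly all actives have a fitted effect of over 45% in size.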 A digest of the protocol: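 Read-out: luminescence of HDAC-Glo I/II reagent, 30 min RT, reflecting class I/II deacetylase activity in whole HCT-116 cells pre-exposed 2 h to DMSO-dissolved compounds.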
The nature of assay [15]: qHTS assay to identify small molecule HDAC inhibitors - cell viability counter screen (AID 1259365). The essentials:
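Following a 2hr exposure of overnight-plated wild-type HCT-116 cells to DMSO-delivered compounds, CellTiter-Glo was added and luminescence recorded after 30min at room temperature.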

Assay [16] can be described thus: qHTS assay to identify small molecule agonists of the sonic hedgehog signaling (Shh) pathway - cell viability counter screen (AID 1259366). Further: nearly all actives have a fitted effect of over 50% in size. A digest of the protocol:
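After a 4hr attachment at 37C, NIH/3T3 cells bearing an integrated Gli1-driven luciferase reporter were dosed with compounds. Treatment lasted 24hr, with the final hour including CellTiter-Fluor for a fluorescence viability measurement.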

The nature of assay [17]: qHTS assay to identify small molecule antagonists of the sonic hedgehog signaling (Shh) pathway - cell viability counter screen (AID 1259367). Further: nearly all actives have a fitted effect of over 55% in size. The essentials: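 NIH/3T3-derived Gli1-Luc reporter cells, 2,000/well, plated 4 hr before compound addition, then stimulated with conditioned medium for 24 hr at 37C. Viability measured in the same wells by CellTiter-Fluor fluorescence, reagent added at 23 hr for 1 hr.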

Assay [18] addresses Androgen receptor (Homo sapiens) (UniProt P10275). Kind of assay: qHTS assay to identify small molecule antagonists of the androgen receptor (AR) signaling pathway using the MDA cell line in the presence of 0.5 nM R1881 (AID 1259243). Further: nearly all actives have a fitted effect of over 50% in size. A digest of the protocol: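 Reporter cells cultured without CO2 receive test chemicals, then 0.5 nM R1881 final; after 16 hr at 37C, ONE-Glo is added and light output recorded.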

Assay [19] deals with Estrogen receptor (Homo sapiens) (UniProt P03372). The experiment in a line: qHTS assay to identify small molecule antagonists of the estrogen receptor alpha (ER-alpha) signaling pathway using the BG1 cell line in the presence of 0.1 nM 17-beta-estradiol (AID 1259244). Further: nearly all actives have a fitted effect of over 50% in size. The essentials:
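Estradiol at 0.1 nM (final) stimulates the endogenous ER-alpha of VM7Luc4E2 cells carrying an ERE-driven luciferase; compounds are co-incubated 22 h at 37C and luciferase output quantified by luminescence.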

A short description of assay [20]: qHTS assay to identify small molecule phospholipidosis (PLD) inducers (AID 1259344; active means well fitted curve in the direction sought with a large enough effect; an effect the other way counts as inactive or inconclusive). A digest of the protocol: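 HepG2 cells, 900/well, treated with compound plus LipidTOX Red for 24 h at 37 C; amiodarone positive and DMSO negative controls. Fixed with paraformaldehyde/Hoechst, then high-content imaging scored LipidTOX pit count and integrated intensity per well and per cell.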

Unmarked numbers belong to inactive results. Records with an inconclusive call do not appear. Activity calls are given as the source filed them. Unless noted, the call rests on the fitted dose curve; in most records, active means well fitted curve in the direction sought with a large enough effect in the repeat runs; inconclusive means weak or mixed curves; inactive means no such curve, though single readings can be large; an effect the other way counts as inactive or inconclusive.

Sequence of Androgen receptor (Homo sapiens) (P10275 whole entry, looked up): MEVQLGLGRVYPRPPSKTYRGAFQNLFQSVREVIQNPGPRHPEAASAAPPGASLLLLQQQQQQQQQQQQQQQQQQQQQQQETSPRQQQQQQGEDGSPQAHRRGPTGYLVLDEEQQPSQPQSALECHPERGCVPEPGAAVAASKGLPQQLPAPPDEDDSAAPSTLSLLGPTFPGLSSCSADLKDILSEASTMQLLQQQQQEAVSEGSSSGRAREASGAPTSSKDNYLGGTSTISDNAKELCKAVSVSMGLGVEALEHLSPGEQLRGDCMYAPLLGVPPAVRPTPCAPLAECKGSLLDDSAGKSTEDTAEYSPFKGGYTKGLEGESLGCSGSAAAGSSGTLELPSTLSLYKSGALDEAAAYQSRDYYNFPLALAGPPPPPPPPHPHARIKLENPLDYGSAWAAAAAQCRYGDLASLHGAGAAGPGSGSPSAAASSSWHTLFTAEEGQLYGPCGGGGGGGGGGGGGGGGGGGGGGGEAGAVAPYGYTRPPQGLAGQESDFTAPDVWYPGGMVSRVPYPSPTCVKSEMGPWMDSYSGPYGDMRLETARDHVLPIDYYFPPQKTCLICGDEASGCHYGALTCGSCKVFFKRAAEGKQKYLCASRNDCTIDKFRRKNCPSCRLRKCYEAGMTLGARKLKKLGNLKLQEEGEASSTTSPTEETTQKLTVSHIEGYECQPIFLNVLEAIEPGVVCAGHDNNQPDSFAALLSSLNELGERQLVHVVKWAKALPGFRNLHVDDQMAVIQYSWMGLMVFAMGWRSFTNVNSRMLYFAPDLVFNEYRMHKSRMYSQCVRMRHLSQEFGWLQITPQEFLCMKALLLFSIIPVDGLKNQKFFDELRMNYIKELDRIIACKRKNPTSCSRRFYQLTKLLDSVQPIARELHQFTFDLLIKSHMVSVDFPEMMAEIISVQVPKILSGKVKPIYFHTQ
Sequence of Estrogen receptor (Homo sapiens) (P03372 whole entry, looked up): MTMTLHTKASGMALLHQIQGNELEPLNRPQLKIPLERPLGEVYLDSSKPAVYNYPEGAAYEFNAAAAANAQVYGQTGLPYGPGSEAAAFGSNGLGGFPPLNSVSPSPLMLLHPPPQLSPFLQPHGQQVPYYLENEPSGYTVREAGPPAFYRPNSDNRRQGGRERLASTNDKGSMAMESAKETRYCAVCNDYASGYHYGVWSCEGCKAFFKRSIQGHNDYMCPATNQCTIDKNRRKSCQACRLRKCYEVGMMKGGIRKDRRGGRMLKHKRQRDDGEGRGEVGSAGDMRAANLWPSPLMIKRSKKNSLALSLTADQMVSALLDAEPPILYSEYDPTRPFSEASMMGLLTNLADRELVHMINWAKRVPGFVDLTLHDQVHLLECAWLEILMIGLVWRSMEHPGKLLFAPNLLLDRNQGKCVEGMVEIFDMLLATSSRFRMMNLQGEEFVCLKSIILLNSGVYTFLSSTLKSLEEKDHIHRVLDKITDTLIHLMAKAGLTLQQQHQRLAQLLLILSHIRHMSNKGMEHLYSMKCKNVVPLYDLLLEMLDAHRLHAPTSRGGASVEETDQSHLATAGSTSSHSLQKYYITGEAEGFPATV

For the compound `C=CC(O)CCCCC` (configuration not stated), the Potency entry in [1], in assay [2], in assay [3], in [4], in assay [5] and in [7] was “inactive” in each case. Besides, the Potency entry in assay [8], in assay [9], in assay [10], in assay [11], in [12] and in assay [13] was “inactive” in each case. Besides, the Potency entry in assay [14], in [16] and in assay [17] was “inactive” each time. For the same compound, the call in assay [6] and in assay [15] was inactive.
For the compound `OCCOc1cccc(OCCO)c1`, the Potency entry in assay [1], in assay [2], in assay [3], in assay [4], in [5] and in assay [7] was “inactive” throughout. For the same compound, the Potency entry in assay [8], in assay [9], in [10], in assay [11], in assay [12] and in assay [13] was “inactive” each time. For the same compound, the Potency result in [16] and in assay [17] was “inactive” each time. Further, in assay [6], the compound was called inactive. In assay [14], the Potency was 24.3 µM (active).
As to `CC(=O)S[C@H](C(=O)N[C@H]1Cc2ccccc2[C@H]2CCC[C@@H](C(=O)O)N2C1=O)C(C)C`, the Potency entry in assay [1], in assay [2], in assay [3], in assay [4], in [5] and in assay [7] was “inactive” in each case. Moreover, the Potency entry in assay [8], in assay [9], in [10], in assay [11], in assay [12] and in assay [13] was “inactive” throughout. Also, the Potency result in [14], in [16] and in assay [17] was “inactive” each time. The compound was called inactive in assay [6] and in assay [15].
With `CCCCCCCCC(=O)OCC(C)OC(=O)CCCCCCCC` (configuration not stated), the Potency entry in assay [1], in [2], in assay [3], in assay [4], in [5] and in [7] was “inactive” each time. In addition, the Potency entry in assay [8], in [9], in assay [10], in [11], in assay [12] and in [13] was “inactive” each time. The Potency entry in assay [14], in assay [16] and in [17] was “inactive” each time. Further, the outcome in assay [6] and in assay [15] was inactive.
Consider `O=[N+]([O-])c1ccc(Cl)cc1Cl`, for which the Potency result in assay [1], in [2], in assay [3], in assay [4], in assay [5] and in assay [7] was “inactive” each time. For the same compound, the Potency result in [8], in [9], in assay [10], in [11], in assay [12] and in assay [13] was “inactive” in each case. For the same compound, the Potency result in [14] and in assay [17] was “inactive” in each case. Further, the outcome in assay [6] and in assay [15] was inactive.
As for `CC(C)(O)C(=O)O`, the Potency result in [1], in [2], in assay [3], in assay [4], in [5] and in assay [7] was “inactive” in each case. In addition, the Potency entry in assay [8], in [9], in assay [10], in assay [11], in assay [12] and in assay [13] was “inactive” each time. Further, the Potency entry in assay [14], in [16] and in [17] was “inactive” in each case. Moreover, the result in assay [6] was inactive.
As for `CC[C@H](NC(C)C)[C@H](O)c1ccc(O)c2[nH]c(=O)ccc12`, the Potency entry in assay [1], in assay [2], in assay [3], in assay [4], in assay [5] and in [7] was “inactive” in each case. Further, the Potency result in assay [8], in assay [9], in assay [11], in assay [12], in assay [13] and in assay [18] was “inactive” throughout. Besides, the Potency result in assay [19], in [20], in assay [14], in [16] and in assay [17] was “inactive” throughout. The compound was classed as inactive in assay [6].

The record behind these values is PubChem BioAssay (Tox21).
